The source made the active and inactive calls. Rule for the calls: active = hit-call score of the fitted dose curve at least 0.9, where 1 is the maximum; inactive = score below 0.9.
Columns and labels:
Settings in all cases: mRNA level, 48 h; actives raise or lower the signal
[1] = read-out: CYP4A11 (gene 1579); assay: LTEA_HepaRG_CYP4A11: Life Technologies and Expression Analysis (LTEA) Assay for CYP4A11 using HepaRG (AID 2283486)
In short: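 HepaRG, 48 h chem exposure, 8 conc (100 uM top, half-log), 0.5% DMSO vehicle; qRT-PCR readout, housekeeping-gene normalized; bidirectional curve fit vs DMSO baseline.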

[2] = read-out: Cytochrome P450 3A4 (Homo sapiens) (UniProt P08684); assay: LTEA_HepaRG_CYP3A4: Life Technologies and Expression Analysis (LTEA) Assay for CYP3A4 using HepaRG (AID 2283487)
In short: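 Differentiated HepaRG cells in serum-free induction medium exposed in duplicate for 48 h to 8 half-log concentrations up to 100 uM in 0.5% DMSO. CYP3A4 mRNA measured by qRT-PCR normalized to ACTB, GAPDH and POLR2A; bidirectional fit versus DMSO.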

[3] = read-out: DNA damage-inducible transcript 3 (DDIT3), DDIT3 (gene 1649); assay: LTEA_HepaRG_DDIT3: Life Technologies and Expression Analysis (LTEA) Assay for DNA damage-inducible transcript 3 (DDIT3) using HepaRG (AID 2283488)
In short: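 Differentiated human HepaRG cells in serum-free induction medium were exposed in duplicate for 48 h to 8 concentrations (top 100 uM, half-log steps, 0.5% DMSO). DDIT3 mRNA measured by TaqMan qRT-PCR, normalized to ACTB/GAPDH/POLR2A; bidirectional fit versus DMSO.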

[4] = read-out: Pro-epidermal growth factor (Homo sapiens) (UniProt P01133); assay: LTEA_HepaRG_EGF: Life Technologies and Expression Analysis (LTEA) Assay for Epidermal growth factor (EGF) using HepaRG (AID 2283489)
In short: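 HepaRG, 48 h dosing, 100 uM top, half-log x8, 0.5% DMSO. Readout: TaqMan qRT-PCR (Fluidigm array), housekeeping-normalized. Gain or loss of signal fit vs DMSO.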

[5] = read-out: Early growth response protein 1 (EGR1) transcription factor, EGR1 (gene 1958); assay: LTEA_HepaRG_EGR1: Life Technologies and Expression Analysis (LTEA) Assay for Early growth response protein 1 (EGR1) transcription factor using HepaRG (AID 2283490)
In short: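 Differentiated HepaRG cells in serum-free induction medium exposed 48 hours, duplicate, to 8 half-log concentrations up to 100 uM in 0.5% DMSO. EGR1 mRNA measured by TaqMan qRT-PCR, normalized to ACTB, GAPDH, POLR2A; bidirectional fit versus DMSO.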

[6] = read-out: Ezrin (EZR), EZR (gene 7430); assay: LTEA_HepaRG_EZR: Life Technologies and Expression Analysis (LTEA) Assay for Ezrin (EZR) using HepaRG (AID 2283491)
In short: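 Differentiated human HepaRG cells, 48 h after plating, were exposed in serum-free induction medium for 48 hours to eight half-log concentrations up to 100 uM in 0.5% DMSO. EZR mRNA was measured by TaqMan qRT-PCR, normalized to ACTB, GAPDH and POLR2A, and fitted bidirectionally against DMSO.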

[7] = read-out: Cytochrome P450 3A7 (Homo sapiens) (UniProt P24462); assay: LTEA_HepaRG_CYP3A7: Life Technologies and Expression Analysis (LTEA) Assay for CYP3A7 using HepaRG (AID 2283492)
In short: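 Human HepaRG liver cells, 48 h post-plating, switched to serum-free induction medium and exposed in duplicate for 48 h. Dosing: 100 uM top, half-log dilutions, 8 points, 0.5% DMSO vehicle. Read-out: CYP3A7 mRNA, gain or loss fitted against DMSO baseline.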

[8] = read-out: CYP3A5 (gene 1577); assay: LTEA_HepaRG_CYP3A5: Life Technologies and Expression Analysis (LTEA) Assay for CYP3A5 using HepaRG (AID 2283493)
In short: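 Differentiated HepaRG cells in serum-free induction medium were dosed 48 h with test chemicals (8-point half-log series, top 100 uM, 0.5% DMSO, duplicate). CYP3A5 mRNA measured by qRT-PCR, normalized to ACTB, GAPDH, POLR2A; bidirectional fit versus DMSO.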

[9] = read-out: Fatty Acid-Binding Protein 1 (FABP1), FABP1 (gene 2168); assay: LTEA_HepaRG_FABP1: Life Technologies and Expression Analysis (LTEA) Assay for Fatty Acid-Binding Protein 1 (FABP1) using HepaRG (AID 2283494)
In short: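 Differentiated human HepaRG cells exposed 48 h in serum-free induction medium to eight half-log concentrations up to 100 uM (0.5% DMSO), duplicate. FABP1 mRNA by qRT-PCR, normalised to ACTB, GAPDH, POLR2A; bidirectional fitting against DMSO.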

[10] = read-out: Cytochrome P450 4A22 (Homo sapiens) (UniProt Q5TCH4); assay: LTEA_HepaRG_CYP4A22: Life Technologies and Expression Analysis (LTEA) Assay for Cytochrome P450 4A22 (CYP4A22) using HepaRG (AID 2283495)
In short: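 Readout is CYP4A22 transcript induction or loss, quantified by qRT-PCR and normalized to ACTB, GAPDH and POLR2A. Human HepaRG cells receive test chemicals for 48 h at eight half-log concentrations from 100 uM in 0.5% DMSO.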

[11] = read-out: Cytochrome P450 7A1 (Homo sapiens) (UniProt P22680); assay: LTEA_HepaRG_CYP7A1: Life Technologies and Expression Analysis (LTEA) Assay for Cytochrome P450 7A1 (CYP7A1) using HepaRG (AID 2283496)
In short: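 Gene expression endpoint in human HepaRG liver cells treated for 48 h with test chemicals (up to 100 uM, 0.5% DMSO). Values come from bidirectional concentration-response fitting versus DMSO.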

[12] = read-out: Glutathione S-Transferase (GSTA2), GSTA2 (gene 2939); assay: LTEA_HepaRG_GSTA2: Life Technologies and Expression Analysis (LTEA) Assay for Glutathione S-Transferase (GSTA2) using HepaRG (AID 2283497)
In short: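 Differentiated human HepaRG cells were exposed in duplicate for 48 h in serum-free induction medium, 8 points from 100 uM top in half-log steps, 0.5% DMSO. GSTA2 mRNA was measured by TaqMan qRT-PCR, normalized to ACTB, GAPDH and POLR2A; bidirectional fit versus DMSO.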

[13] = read-out: Glutamate-cysteine ligase catalytic (GCLC), GCLC (gene 2729); assay: LTEA_HepaRG_GCLC: Life Technologies and Expression Analysis (LTEA) Assay for Glutamate-cysteine ligase catalytic (GCLC) using HepaRG (AID 2283498)
In short: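 Differentiated HepaRG cells exposed 48 h in serum-free induction medium, eight-point half-log series topping at 100 uM in 0.5% DMSO, duplicates. GCLC mRNA by qRT-PCR normalized to ACTB, GAPDH and POLR2A, fitted bidirectionally versus DMSO.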

[14] = read-out: growth arrest and DNA damage 45 (GADD45G), GADD45G (gene 10912); assay: LTEA_HepaRG_GADD45G: Life Technologies and Expression Analysis (LTEA) Assay for growth arrest and DNA damage 45 (GADD45G) using HepaRG (AID 2283499)
In short: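 Gain or loss of GADD45G mRNA, quantified by TaqMan qRT-PCR against three housekeeping genes, is fitted in both directions relative to 0.5% DMSO. Human HepaRG cultures receive test chemical for 48 h at up to 100 uM.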

[15] = read-out: Glutamate-cysteine ligase regulatory (GCLM), GCLM (gene 2730); assay: LTEA_HepaRG_GCLM: Life Technologies and Expression Analysis (LTEA) Assay for Glutamate-cysteine ligase regulatory (GCLM) using HepaRG (AID 2283500)
In short: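 Differentiated human HepaRG cells exposed 48 h in serum-free induction medium to 8-point half-log concentrations (top 100 uM, 0.5% DMSO), in duplicate. GCLM mRNA quantified by qRT-PCR, normalized to ACTB, GAPDH, POLR2A; bidirectional fitting versus DMSO.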

[16] = read-out: Glutathione S-transferase M3 (GSTM3), GSTM3 (gene 2947); assay: LTEA_HepaRG_GSTM3: Life Technologies and Expression Analysis (LTEA) Assay for Glutathione S-transferase M3 (GSTM3) using HepaRG (AID 2283501)
In short: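 HepaRG, plated 48 h, then serum-free induction medium; test chemical 48 h, duplicate; 100 uM top, half-log x8, 0.5% DMSO. Read-out: GSTM3 mRNA (TaqMan qRT-PCR, Fluidigm array). Bidirectional fit vs DMSO.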

[17] = read-out: Heat shock 70 kDa protein 1 (HSPA1A), gene 3303; assay: LTEA_HepaRG_HSPA1A: Life Technologies and Expression Analysis (LTEA) Assay for Heat shock 70 kDa protein 1 (HSPA1A) using HepaRG (AID 2283502)
In short: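 Differentiated human HepaRG cells in serum-free induction medium were exposed in duplicate for 48 h to eight concentrations (top 100 uM, half-log steps, 0.5% DMSO). HSPA1A mRNA was quantified by qRT-PCR, normalized to ACTB, GAPDH and POLR2A, and fitted bidirectionally against DMSO.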

[18] = read-out: Hypoxia-inducible factor 1-alpha (Homo sapiens) (UniProt Q16665); assay: LTEA_HepaRG_HIF1A: Life Technologies and Expression Analysis (LTEA) Assay for Hypoxia-inducible factor 1 (HIF1A) Trancription factor using HepaRG (AID 2283503)
In short: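 HepaRG, 48 h exposure, 8-pt half-log series from 100 uM, 0.5% DMSO vehicle, duplicates. Readout: HIF1A transcript by qRT-PCR (Fluidigm array), housekeeping-normalised. Bidirectional curve fit vs DMSO baseline.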

[19] = read-out: 3-Hydroxy-3-Methylglutaryl-CoA Synthase 2 (HMGCS2), HMGCS2 (gene 3158); assay: LTEA_HepaRG_HMGCS2: Life Technologies and Expression Analysis (LTEA) Assay for 3-Hydroxy-3-Methylglutaryl-CoA Synthase 2 (HMGCS2) using HepaRG (AID 2283504)
In short: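 HepaRG, plated 48 h then switched to serum-free induction media; cmpd 8-pt, max 100 uM, 1/2-log, 0.5% DMSO, n=2, 48 h. HMGCS2 mRNA by Fluidigm TaqMan qRT-PCR, ACTB/GAPDH/POLR2A norm; bidirectional fit vs DMSO.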

[20] = read-out: HGF (gene 3082); assay: LTEA_HepaRG_HGF: Life Technologies and Expression Analysis (LTEA) Assay for Hepatocyte Growth Facto (HGF) using HepaRG (AID 2283505)
In short: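 Read-out is HGF transcript level by qRT-PCR, normalized to three housekeeping genes, fitted bidirectionally against 0.5% DMSO vehicle. Human HepaRG cells received test chemicals for 48 h at up to 100 uM.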

Measured: AC50

Cytochrome P450 3A7 (Homo sapiens), sequence (P24462 whole entry, looked up): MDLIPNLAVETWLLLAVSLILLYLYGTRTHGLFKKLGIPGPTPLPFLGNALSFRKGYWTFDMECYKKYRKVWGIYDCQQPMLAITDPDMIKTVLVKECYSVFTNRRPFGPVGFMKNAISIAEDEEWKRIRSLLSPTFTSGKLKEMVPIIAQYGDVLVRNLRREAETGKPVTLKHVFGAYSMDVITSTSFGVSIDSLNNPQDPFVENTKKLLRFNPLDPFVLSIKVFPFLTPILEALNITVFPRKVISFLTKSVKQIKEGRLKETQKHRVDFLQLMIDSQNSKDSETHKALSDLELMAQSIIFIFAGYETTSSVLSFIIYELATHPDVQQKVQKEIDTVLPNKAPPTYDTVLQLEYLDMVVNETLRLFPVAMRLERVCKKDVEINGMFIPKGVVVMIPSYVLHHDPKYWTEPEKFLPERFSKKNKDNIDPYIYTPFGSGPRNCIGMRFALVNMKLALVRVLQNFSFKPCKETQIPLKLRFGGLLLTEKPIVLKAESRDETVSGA
Hypoxia-inducible factor 1-alpha (Homo sapiens), sequence (Q16665 whole entry, looked up): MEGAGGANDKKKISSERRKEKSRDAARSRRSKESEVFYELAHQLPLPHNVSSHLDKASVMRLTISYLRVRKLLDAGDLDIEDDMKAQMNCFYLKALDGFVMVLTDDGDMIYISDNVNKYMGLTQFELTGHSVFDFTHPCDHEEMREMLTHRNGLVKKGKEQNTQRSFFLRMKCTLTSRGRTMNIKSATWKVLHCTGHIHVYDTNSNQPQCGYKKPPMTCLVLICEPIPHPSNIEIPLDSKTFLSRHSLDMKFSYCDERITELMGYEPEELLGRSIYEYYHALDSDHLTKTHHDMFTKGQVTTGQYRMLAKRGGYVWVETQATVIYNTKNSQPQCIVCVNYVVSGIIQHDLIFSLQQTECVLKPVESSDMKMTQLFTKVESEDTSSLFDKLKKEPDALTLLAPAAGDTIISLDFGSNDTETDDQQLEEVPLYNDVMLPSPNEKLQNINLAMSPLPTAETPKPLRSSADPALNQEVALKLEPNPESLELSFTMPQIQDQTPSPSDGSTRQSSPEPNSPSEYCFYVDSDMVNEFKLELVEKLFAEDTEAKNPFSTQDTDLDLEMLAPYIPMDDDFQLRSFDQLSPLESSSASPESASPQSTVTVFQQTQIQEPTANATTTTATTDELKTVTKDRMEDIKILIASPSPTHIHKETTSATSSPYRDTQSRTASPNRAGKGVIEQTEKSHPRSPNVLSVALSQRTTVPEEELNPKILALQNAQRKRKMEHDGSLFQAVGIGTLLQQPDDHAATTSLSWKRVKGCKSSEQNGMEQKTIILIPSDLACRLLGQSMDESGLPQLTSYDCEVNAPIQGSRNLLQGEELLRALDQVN
Cytochrome P450 3A4 (Homo sapiens), sequence (P08684 whole entry, looked up): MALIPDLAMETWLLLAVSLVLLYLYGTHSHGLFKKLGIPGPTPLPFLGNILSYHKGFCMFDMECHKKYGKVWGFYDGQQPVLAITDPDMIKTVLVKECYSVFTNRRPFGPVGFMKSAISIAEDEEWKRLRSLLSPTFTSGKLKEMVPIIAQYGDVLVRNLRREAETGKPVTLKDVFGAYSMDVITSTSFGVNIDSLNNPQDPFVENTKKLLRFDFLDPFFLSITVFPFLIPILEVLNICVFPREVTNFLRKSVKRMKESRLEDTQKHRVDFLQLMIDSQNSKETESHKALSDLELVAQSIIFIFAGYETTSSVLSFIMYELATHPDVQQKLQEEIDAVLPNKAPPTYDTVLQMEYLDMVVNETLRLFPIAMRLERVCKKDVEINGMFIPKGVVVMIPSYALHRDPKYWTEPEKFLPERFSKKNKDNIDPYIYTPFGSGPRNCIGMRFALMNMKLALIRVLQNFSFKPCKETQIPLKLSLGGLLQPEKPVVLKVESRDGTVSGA

Nc1ccc(Oc2ccc(N)cc2)cc1
active: [9] 50 µM
inactive: all other assays above

OCCCBr
inactive: all assays above

C[N+](C)(C)CC1CO1 (stereo not given)
inactive: all assays above

ClC1=C(Cl)[C@]2(Cl)[C@H]3[C@H]([C@@H]4C=C[C@H]3C4)[C@@]1(Cl)C2(Cl)Cl
active: [1] 29.6 µM | [2] 4.36 µM | [7] 8.45 µM | [9] 6.01 µM | [10] 29.1 µM | [11] 19.4 µM | [15] 12.7 µM
inactive: all other assays above

COc1cc(C=O)cc2c1[C@H](COC(N)=O)[C@]1(OC(C)=O)ON2C[C@H]2[C@@H]1N2C(C)=O
active: [1] 0.5 µM | [3] 15.8 µM | [5] 88.8 µM | [9] 0.701 µM | [10] 0.0669 µM | [11] 0.417 µM | [12] 1.06 µM | [13] 0.312 µM | [14] 21.8 µM | [18] 3.94 µM | [19] 0.827 µM
inactive: [2] | [4] | [6] | [7] | [8] | [15] | [16] | [17] | [20]

CCCCOC(=O)c1ccccc1C(=O)OCc1ccccc1
inactive: all assays above

Cc1ccc(N)cc1
inactive: all assays above

— PubChem BioAssay (EPA / NIEHS)
